# Assay outcomes deposited in PubChem by several laboratories.
# Shown are actives, neighbours in structure and some others; about 2.2% of the full set was active somewhere.
# TROY NFkB inh: inhibitors of TROY-driven NF-kB signaling, primary screen, Q293 LMP1-TROYcd cells, NF-kB luciferase, uHTS; inhibition, % at 10 µM; Q293 LMP1-TROYcd NF-kB luciferase reporter, 4 h; hit rate 0.98% among 360,000; AID 1347056, 2019;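 active means compounds whose plate-normalised and pattern-corrected inhibition of the luciferase reporter signal at the single screening dose is 50% or more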
# TWEAK Fn14 block: inhibitors of TWEAK-Fn14 signaling, primary screen, luciferase reporter cells, uHTS; TWEAK-stimulated Fn14 reporter cells, luciferase luminescence, 8 h; hit rate 2% among 360,000; inhibition, % at 10 µM; in the data active means inhibition above about 50%
# HSP90 inh: HSP90 inhibitors, primary screen, cell lysate, luminescence. hit rate 0.91% among 290,000. inhibition, % at 5.6 µM. Rabbit reticulocyte lysate, luciferase refolding luminescence, 3 h. AID 1789, 2009. Heat shock protein HSP 90 (rabbit reticulocyte lysate; luciferase refolding);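 active means inhibition above the screen-wide mean plus 3 SD, computed separately per campaign, cut at about 16% in these data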;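 further: 0% = DMSO wells and 100% = 60 µM geldanamycin wells; inhibitors lower the luminescence because luciferase stays unfolded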
# LGR2 antag: inhibitors of bursicon-induced LGR2 CRE-luciferase signal, primary screen, cell-based, HEK293, CRE-luciferase reporter, bursicon stimulation | Drosophila bursicon receptor LGR2 (rickets) | bursicon-stimulated, 4 h | inhibition, % at 9.99 µM | hit rate 0.35% among 380,000;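 active means drop in luminescence signal, shown as inhibition above about 50% in the replicate tests, limit read from the data, passing the limit was not always enough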;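 further: agonist challenge used bursicon conditioned medium at about half maximal strength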
# HSP90 inh confirm: HSP90 inhibitors, confirmation, cell lysate, luminescence | inhibition, % at 5.9 µM | rabbit reticulocyte lysate, luciferase refolding luminescence, 3 h | hit rate 64% among 2,300 | shares compounds with HSP90 inh; in the data active means inhibition above about 18%;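 further: 0% = vehicle wells and 100% = reference inhibitor wells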
# luciferase ctr: firefly luciferase inhibitors, HSP90 counter-screen, confirmation, artefact control for HSP90 inhibitor project, biochemical, luminescence, triplicate. shares compounds with HSP90 inh. hit rate 48% among 2,300. inhibition, % at 5.9 µM. purified native firefly luciferase;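 active means inhibition above the mean inhibition of all tested sample wells plus 3 SD, cut at about 10% in these data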;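 further: 0% = DMSO with luciferase and 100% = wells lacking luciferase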
# Numbers without * were called inactive; · = not tested or not shown.
SMILES,TROY NFkB inh,TWEAK Fn14 block,HSP90 inh,LGR2 antag,HSP90 inh confirm,luciferase ctr
COc1ccccc1OCCCn1cc(C=O)c2ccccc21,35,28,18*,-74,22*,-18
COc1ccc(-n2c(/C=C/c3ccc(O)cc3)nc3ccccc3c2=O)cc1,11,19,4,9,·,·
CCn1nc(/C=C/c2ccccc2)nc2c(=O)n(C)c(=O)nc1-2,83*,106*,85*,104*,96*,88*
CCOc1cccc(N2C(=O)/C(=C/c3ccco3)C(=O)NC2=S)c1,17,10,32*,4,7,19*
O=C1NC(=S)N(c2ccccc2)C(=O)/C1=C/c1ccco1,14,-18,7,-4,·,·
CCN1[C@@H]2c3ccc(-c4ccc(OC)cc4)c(=O)n3C[C@H]1[C@H](CO)[C@H]2C(=O)OC,·,·,·,-11,·,·
O=C(O)[C@@H]1[C@@H](CO)[C@@H]2Cn3c(ccc(C4=CCCCC4)c3=O)[C@H]1N2CCc1ccccc1,·,·,·,-8,·,·
CC=Cc1ccc2n(c1=O)C[C@@H]1[C@@H](CO)[C@H](C(=O)OC)[C@H]2N1CC1CCOCC1 (mixture of isomers),·,·,·,4,·,·
CCN1[C@@H]2c3ccc(-c4cccc(OC)c4)c(=O)n3C[C@H]1[C@H](CO)[C@H]2C(=O)OC,·,·,·,-13,·,·
